Assay results published in PubChem BioAssay (EPA / NIEHS).
Several values for one entry are separate records, joined by “and”; a condition that tells them apart may be missing. Equal entries are not always repeated. Some structures have more than one record in an assay (separate samples or runs), and their calls can disagree. Activity calls are given as the source filed them. Rule for the calls: active = hit-call score of the fitted dose curve at least 0.9, where 1 is the maximum; inactive = score below 0.9.

Assay: ATG_M_61_CIS: Attagene CIS-FACTORIAL HepG2 Assay for M61 Transcription Factor (Internal Marker) (AID 2282937)
Conditions: HepG2 Attagene CIS-FACTORIAL M61 internal marker reporter; actives raise or lower the signal
Summary of the method: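 Human liver HepG2, transient MRTU transfection (cis promoter elements), 24 h compound. Total RNA → oligo(dT) RT → PCR → FAM label → HpaI → CE. Internal background marker; bidirectional fitting, DMSO = baseline.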

Row | Compound | outcome
1 | C[Si](C)(C)C(F)(F)C(F)(F)C(F)(F)F | inactive
2 | FC(F)C(F)(F)COCC1CO1 (configuration not stated) | inactive
3 | CCN(CC)C(=S)SSC(=S)N(CC)CC | inactive
4 | CCOC(N)=O | inactive
5 | CCc1cccc(CC)c1N | inactive
6 | Cc1cccc(O)c1C | inactive
7 | C[C@]12C=CC(=O)C=C1CC[C@H]1[C@@H]3C[C@@H](O)[C@](O)(C(=O)CO)[C@@]3(C)C[C@H](O)[C@@]12F | inactive
8 | OCCOCCOCCO | inactive
9 | Cc1nc(-c2ccccn2)ncc1C(=O)Nn1cc(C)c2cc(F)ccc21 | inactive
10 | O=S(=O)(O)CCC(F)(F)C(F)(F)C(F)(F)C(F)(F)C(F)(F)C(F)(F)F | inactive
11 | O=C1CN(N=Cc2ccc([N+](=O)[O-])o2)C(=O)N1 | inactive
12 | FC(F)(F)COC(OCC(F)(F)F)OCC(F)(F)F | inactive
13 | FC(F)(F)C(F)(F)C(F)(F)C(F)(F)C(F)(F)C(F)(F)I | inactive
14 | O=C(O)CO | inactive
15 | O=C(Cl)C(F)(F)C(F)(F)C(F)(F)C(=O)Cl | inactive
16 | NC(N)=O | inactive
17 | OCc1c[nH]c2ccccc12 | inactive
18 | S=P(N1CC1)(N1CC1)N1CC1 | inactive
19 | CCCCC(CC)C(=O)OCCOCCOCCOC(=O)C(CC)CCCC (configuration not stated) | inactive
20 | CC(C)c1nnc2ccc(-c3ocnc3-c3cc(F)ccc3F)cn12 | inactive
21 | CCCCCCCC1CCC(=O)O1 (configuration not stated) | inactive
22 | NCC(F)(F)C(F)(F)C(F)(F)C(F)(F)F | inactive
23 | CCCCCCCCCCCCCCO | inactive
24 | CCCCCCCCCC | inactive
25 | OC(O)(C(F)C(O)(O)C(F)(F)F)C(F)(F)F | inactive
26 | FC(F)=C(F)C(F)(F)C(F)(F)C(F)(F)C(F)(F)C(F)(F)C(F)(F)F | inactive
27 | O=C(N[C@H](CO)[C@H](O)c1ccc([N+](=O)[O-])cc1)C(Cl)Cl | inactive
28 | OCCC(F)(F)C(F)(F)C(F)(F)C(F)(F)F | inactive

Assay: ATG_EGR_CIS: Attagene CIS-FACTORIAL HepG2 Assay for human Early Growth Response 1 (EGR1) (AID 2282938)
Conditions: HepG2 Attagene CIS-FACTORIAL EGR reporter mRNA; actives raise or lower the signal
Summary of the method: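 Transient transfection of human HepG2 with multiple cis-regulated reporter units, chemical exposure 24 h, total RNA isolated. Reverse transcription, PCR, fluorescent labelling and capillary electrophoresis quantify reporter transcripts; activity fitted bidirectionally against DMSO.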

Row | Compound | outcome
29 | C[Si](C)(C)C(F)(F)C(F)(F)C(F)(F)F | inactive
30 | Cc1cccc(O)c1C | inactive
31 | O=C1CN(N=Cc2ccc([N+](=O)[O-])o2)C(=O)N1 | inactive
32 | FC(F)(F)COC(OCC(F)(F)F)OCC(F)(F)F | inactive
33 | FC(F)(F)C(F)(F)C(F)(F)C(F)(F)C(F)(F)C(F)(F)I | inactive
34 | NC(N)=O | inactive
35 | CC(C)c1nnc2ccc(-c3ocnc3-c3cc(F)ccc3F)cn12 | inactive
36 | CCCCCCCC1CCC(=O)O1 (configuration not stated) | inactive
37 | NCC(F)(F)C(F)(F)C(F)(F)C(F)(F)F | inactive
38 | O=C(N[C@H](CO)[C@H](O)c1ccc([N+](=O)[O-])cc1)C(Cl)Cl | inactive
39 | OCCC(F)(F)C(F)(F)C(F)(F)C(F)(F)F | inactive

Assay: ATG_M_19_CIS: Attagene CIS-FACTORIAL HepG2 Assay for M19 Transcription Factor (Internal Marker) (AID 2282939)
Conditions: HepG2 Attagene CIS-FACTORIAL M19 internal marker reporter; actives raise or lower the signal
Summary of the method: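 Following a 24 h exposure, RNA from transfected HepG2 cells was reverse-transcribed, PCR-amplified with reporter-specific primers, end-labelled with 6-FAM and HpaI-digested before capillary separation. Values represent gain or loss versus DMSO.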

Row | Compound | outcome
40 | C[Si](C)(C)C(F)(F)C(F)(F)C(F)(F)F | inactive
41 | FC(F)C(F)(F)COCC1CO1 (configuration not stated) | inactive
42 | CCN(CC)C(=S)SSC(=S)N(CC)CC | inactive
43 | CCOC(N)=O | inactive
44 | CCc1cccc(CC)c1N | inactive
45 | Cc1cccc(O)c1C | inactive
46 | C[C@]12C=CC(=O)C=C1CC[C@H]1[C@@H]3C[C@@H](O)[C@](O)(C(=O)CO)[C@@]3(C)C[C@H](O)[C@@]12F | inactive
47 | OCCOCCOCCO | inactive
48 | Cc1nc(-c2ccccn2)ncc1C(=O)Nn1cc(C)c2cc(F)ccc21 | inactive
49 | O=S(=O)(O)CCC(F)(F)C(F)(F)C(F)(F)C(F)(F)C(F)(F)C(F)(F)F | inactive
50 | O=C1CN(N=Cc2ccc([N+](=O)[O-])o2)C(=O)N1 | inactive
51 | FC(F)(F)COC(OCC(F)(F)F)OCC(F)(F)F | inactive
52 | FC(F)(F)C(F)(F)C(F)(F)C(F)(F)C(F)(F)C(F)(F)I | inactive
53 | O=C(O)CO | inactive
54 | O=C(Cl)C(F)(F)C(F)(F)C(F)(F)C(=O)Cl | inactive
55 | NC(N)=O | inactive
56 | OCc1c[nH]c2ccccc12 | inactive
57 | S=P(N1CC1)(N1CC1)N1CC1 | inactive
58 | CCCCC(CC)C(=O)OCCOCCOCCOC(=O)C(CC)CCCC (configuration not stated) | inactive
59 | CC(C)c1nnc2ccc(-c3ocnc3-c3cc(F)ccc3F)cn12 | inactive
60 | CCCCCCCC1CCC(=O)O1 (configuration not stated) | inactive
61 | NCC(F)(F)C(F)(F)C(F)(F)C(F)(F)F | inactive
62 | CCCCCCCCCCCCCCO | inactive
63 | CCCCCCCCCC | inactive
64 | OC(O)(C(F)C(O)(O)C(F)(F)F)C(F)(F)F | inactive
65 | FC(F)=C(F)C(F)(F)C(F)(F)C(F)(F)C(F)(F)C(F)(F)C(F)(F)F | inactive
66 | O=C(N[C@H](CO)[C@H](O)c1ccc([N+](=O)[O-])cc1)C(Cl)Cl | inactive
67 | OCCC(F)(F)C(F)(F)C(F)(F)C(F)(F)F | inactive

Assay: ATG_ERE_CIS: Attagene CIS-FACTORIAL HepG2 Assay for Estrogen Response Element (ERE) (AID 2282940)
Conditions: HepG2 ERE cis-reporter, Attagene RNA transcript; actives raise or lower the signal
Summary of the method: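 HepG2, transient cis-reporter units, 24 h exposure. RNA isolated, oligo(dT) RT, reporter-specific PCR, FAM extension, HpaI cut, CE detection. Gain/loss-of-signal vs DMSO.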

Row | Compound | outcome | AC50
68 | C[Si](C)(C)C(F)(F)C(F)(F)C(F)(F)F | inactive | –
69 | FC(F)C(F)(F)COCC1CO1 (configuration not stated) | inactive | 118 µM (active)
70 | CCN(CC)C(=S)SSC(=S)N(CC)CC | inactive | –
71 | CCOC(N)=O | inactive | –
72 | CCc1cccc(CC)c1N | inactive | –
73 | Cc1cccc(O)c1C | – | 59.3 µM (active) and 59.6 µM (active)
74 | C[C@]12C=CC(=O)C=C1CC[C@H]1[C@@H]3C[C@@H](O)[C@](O)(C(=O)CO)[C@@]3(C)C[C@H](O)[C@@]12F | – | 17.8 µM (active)
75 | OCCOCCOCCO | inactive | –
76 | Cc1nc(-c2ccccn2)ncc1C(=O)Nn1cc(C)c2cc(F)ccc21 | inactive | –
77 | O=S(=O)(O)CCC(F)(F)C(F)(F)C(F)(F)C(F)(F)C(F)(F)C(F)(F)F | inactive | –
78 | O=C1CN(N=Cc2ccc([N+](=O)[O-])o2)C(=O)N1 | – | 27.6 µM (active)
79 | FC(F)(F)COC(OCC(F)(F)F)OCC(F)(F)F | inactive | –
80 | FC(F)(F)C(F)(F)C(F)(F)C(F)(F)C(F)(F)C(F)(F)I | – | 24 µM (active) and 27.1 µM (active)
81 | O=C(O)CO | inactive | –
82 | O=C(Cl)C(F)(F)C(F)(F)C(F)(F)C(=O)Cl | inactive | –
83 | NC(N)=O | inactive | –
84 | OCc1c[nH]c2ccccc12 | – | 8.17 µM (active) [middle of 5 runs]
85 | S=P(N1CC1)(N1CC1)N1CC1 | inactive | –
86 | CCCCC(CC)C(=O)OCCOCCOCCOC(=O)C(CC)CCCC (configuration not stated) | inactive | –
87 | CC(C)c1nnc2ccc(-c3ocnc3-c3cc(F)ccc3F)cn12 | inactive | –
88 | CCCCCCCC1CCC(=O)O1 (configuration not stated) | inactive | –
89 | NCC(F)(F)C(F)(F)C(F)(F)C(F)(F)F | inactive | –
90 | CCCCCCCCCCCCCCO | inactive | –
91 | CCCCCCCCCC | inactive | –
92 | OC(O)(C(F)C(O)(O)C(F)(F)F)C(F)(F)F | inactive | 150 µM (active)
93 | FC(F)=C(F)C(F)(F)C(F)(F)C(F)(F)C(F)(F)C(F)(F)C(F)(F)F | inactive | –
94 | O=C(N[C@H](CO)[C@H](O)c1ccc([N+](=O)[O-])cc1)C(Cl)Cl | inactive | –
95 | OCCC(F)(F)C(F)(F)C(F)(F)C(F)(F)F | inactive | –
